16 sequences from the supplement of paper PMC6555819 can be followed below.

Common to all, as to assay: PBM binding z-score (relative to random genomic background probes); higher = stronger binding; sequences stand for … in GC…GCGATTGACAGCGTAGAATGAAGG
The test system of test [1] is RARb homodimer (NR concentration 270 nM). The method, boiled down: (§1)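 On custom Agilent 4×180K arrays, double-stranded probes with 34-nt variable regions carried direct-repeat seeds, single-nucleotide variants, half-site ablations or random human genomic background. Ligand-free nuclear receptor dimers were applied for 1 h, and binding was read with antibodies against each partner (one per run). Binding z-scores come from regression-normalized fluorescence, with the random background probes as reference.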

For test [2], the system named is RARg:RXRa (NR concentration 270 nM, RXRa partner concentration 90 nM). Summed up: as §1
Test [3] has as its system RARg homodimer (NR concentration 270 nM). The method, boiled down: as §1
Test [4] concerns RXRa DBDmut IVT, anti-RXR (DBD mutation: RXRa K156A/R161A, NR concentration 90 nM). The method, boiled down:
as §1

In test [5] the test system is RXRa homodimer (NR concentration 180 nM). Summed up: as §1
The subject of test [6] is THRa:RXRa (NR concentration 90 nM, RXRa partner concentration 90 nM). The method, boiled down:
as §1

Test [7] concerns THRa homodimer (NR concentration 90 nM). The method, boiled down: as §1
For test [8], the system named is VDR:RXRa (NR concentration 270 nM, RXRa partner concentration 90 nM). Summed up: as §1
The subject of test [9] is VDR homodimer (NR concentration 270 nM). The method, boiled down:
as §1

As to CCTACTGGGCCATCATGTCATTGATATCAACGTT, the PBM binding z-score in [1] is 0.671; in [2], 0.216; in [3], 0.415; in [4], -0.152; in [5], -0.104; in test [6], 0.045. The values for the PBM binding z-score in test [7], in [8] and in test [9] were 0.122, 0.0429 and -0.253, respectively.
ATCTCTAGGTACAGATAGTTCAGTGAATGCAAAT: the PBM binding z-score turned out to be 0.913 in test [1]; 0.74 in test [2]; 0.847 in test [3]; 1.17 in test [4]; 0.198 in test [5]; 0.432 in [6]. For the same sequence, the values for the PBM binding z-score in test [7], in test [8] and in test [9] were 0.0409, 1.18 and 1.65, respectively.
For CCTACTCGGCCATTCAGAGGTCATTGATCATATG, the PBM binding z-score in test [1] is 4.19; in [2] it was 4.17; in test [3], 3.64; in test [4], 2; in test [5] it was 3.59; in test [6], 3.32. The PBM binding z-score in test [7] worked out at 1.99; in [8], 4.06; in test [9] it was 4.02.
As to GCTTCTAGGTCAACTGATGGTCAGCTAAAGCTCG, the PBM binding z-score in test [1] came to 3.97; in test [2], 5.38; in [3] it was 5.89; in test [4], 1.54; in [5], 3.56; in test [6], 3.5. Also, the values for the PBM binding z-score in [7], in test [8] and in test [9] were 1.79, 2.06 and 0.255, respectively.
In the case of TCTAATAGTTGAAGGGCAACCGACGAGTCCGTTT, the PBM binding z-score turned out to be 1.24 in test [1]; 0.639 in [2]; 0.887 in [3]; 1.7 in [4]; 0.869 in [5]; 0.0071 in [6]. For the same sequence, the PBM binding z-score in test [7] was -0.423; in [8], 0.759; in [9], 1.41.
For the sequence CAAACTAGGTCACCGGAAGGTCAAAGGCCGCATG, the PBM binding z-score was found to be 5.41 in test [1]; 8.42 in test [2]; 7.47 in [3]; 1.23 in [4]; 6.36 in test [5]; 4.56 in test [6]. Besides, the PBM binding z-score is 2.79 in test [7], 5.88 in test [8] and 2.8 in test [9].
On to CCTAGCAGGCCAATCTGAGTCACTCAAGGCTTGA, for which the PBM binding z-score in [1] is -0.614; in [2], -0.539; in test [3], -0.118; in test [4], 0.122; in test [5], -0.769; in test [6], -0.175. For the same sequence, the PBM binding z-score was -0.499 in test [7], -0.947 in test [8] and -0.793 in test [9].
For the sequence CGAACTAGGTCAAGGACAGTGCATCTCCGCACGC, the PBM binding z-score was determined as 3.51 in [1]; 4.21 in test [2]; 4.75 in test [3]; 1.45 in [4]; 2.72 in test [5]; 3.28 in test [6]. Besides, the PBM binding z-score is 2.03 in test [7], 2.39 in test [8] and 0.69 in test [9].
Take ATACCAAGGTGATCATGAGGTCGTTGATACTAAC: the PBM binding z-score was determined as 1.85 in test [1]; 2.23 in test [2]; 1.18 in test [3]; 1.08 in test [4]; 1.75 in test [5]; 3.55 in test [6]. The PBM binding z-score in test [7] turned out to be 2.94; in [8], 3.38; in [9], 3.15.
Turning to TCGAGTAGGTTAGGGGCATTAAGAATGGCGTCGA, the PBM binding z-score was determined as 0.787 in test [1]; 0.329 in test [2]; 0.269 in test [3]; 0.304 in test [4]; 0.639 in test [5]; 0.955 in test [6]. The PBM binding z-score in test [7] worked out at 0.048; in test [8], 0.706; in [9] it was 0.785.
Regarding TAGCCTAGGTCATTGGGCCAGTACAGTACGCATC, the PBM binding z-score was found to be 3.02 in [1]; 3.95 in test [2]; 4.57 in test [3]; 1.77 in test [4]; 3.3 in test [5]; 2.91 in [6]. The PBM binding z-score in [7] stood at 0.878; in [8], 2.19; in [9], 1.28.
On to ATCGAAAGGTCGGGGTGAGTATAGAGAAAGGGAA, for which the PBM binding z-score amounted to 2.88 in test [1]; 3.7 in [2]; 3.63 in [3]; 1.78 in test [4]; 3.77 in test [5]; 3.06 in [6]. The PBM binding z-score came to 1.35 in test [7], 3.1 in test [8] and 1.52 in test [9].
As to AATACAGGGTCACTAGGCCAGACTAGGTACGAAT, the PBM binding z-score was determined as 3.25 in [1]; 5.28 in test [2]; 4.68 in test [3]; 2.72 in [4]; 5.35 in test [5]; 3.44 in test [6]. In addition, the figures for the PBM binding z-score in test [7], in test [8] and in [9] were 1.22, 4.22 and 2.17, respectively.
CCTAGCAGGCCAATCTGCGTCACTCAAGGCTTGA: the PBM binding z-score in [1] was -0.405; in test [2], -0.524; in [3] it was -0.155; in test [4], 0.164; in [5], -0.602; in [6], -0.51. Also, the PBM binding z-score was -0.515 in test [7], -0.714 in [8] and -0.294 in test [9].
For the sequence ATACCTAGGTGATCGTGAGGTCGTTGATACTAAC, the PBM binding z-score in [1] stood at 1.49; in [2], 1.58; in test [3] it was 0.568; in [4], 0.641; in [5] it was 1.51; in test [6], 3.15. For the same sequence, the PBM binding z-score in [7] is 2.51; in test [8] it was 2.66; in [9] it was 3.13.
Consider CAAACAGGGTCAGCTAGGCCAGAGTAGGGACGGC, for which the PBM binding z-score is 3.2 in test [1]; 4.72 in [2]; 4.56 in test [3]; 1.83 in test [4]; 4.56 in [5]; 2.94 in test [6]. In addition, the values for the PBM binding z-score in [7], in [8] and in test [9] were 0.733, 4.09 and 1.44, respectively.
